Bioassay records: PubChem, several laboratories
AddAB inh – less growth of phage-infected E. coli with AddAB; E. coli expressing H. pylori AddAB, absorbance growth; inhibition, % at 11.9 µM; 0.29% of 330,000 active; in the data active = inhibition above about 12%
E coli growth-1 – reduces bacterial viability in AddAB counter-screen; E. coli V3065 growth, OD600 absorbance, 18 h; inhibition, % at 11.9 µM; 0.27% of 330,000 active;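 active = inhibition above the campaign's mean inhibition across all tested compounds plus 3 SD, cut at about 9.9% in these data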;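 also: uninfected addAB+ strain grown without phage in ampicillin broth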
phage Ecoli inh – E. coli growth loss with phage present; 0.26% of 360,000 active; AID 651602; inhibition, % at 11.9 µM; growth absorbance; in the data active = inhibition above about 11%
Tat transport – E. coli Tat transport inhibition; E. coli MC4100 TorA-mCherry Tat export, fluorescence; 0.036% of 340,000 active; inhibition, % at 10 µM;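 active = mean replicate inhibition at least 50% and at least half of replicates individually reaching 50%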;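 also: exported cargo escapes ClpAP degradation while cytoplasmic cargo is degraded and loses fluorescence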
E coli growth-2 – inhibitors of Escherichia coli growth; OD600 absorbance (concentration not given with the values); 0.21% of 330,000 active; OD600, 23 h; hits give low values;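 active = OD600 absorbance below the run mean of sample wells minus 3.6 SD, in any replicate, cut at about 0.56 in these data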
AddAB conf – growth loss of T4-infected E. coli expressing H. pylori AddAB, confirmed; 64% of 880 active; E. coli V3065 expressing H. pylori AddAB, T4 phage, OD; T4 phage with gene 2 nonsense mutations; inhibition, % at 11.9 µM; shares compounds with AddAB inh;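 active = mean inhibition above a set limit taken from the earlier primary screen, cut at about 13% in these data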;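 also: higher means less bacterial growth since AddAB block lets phage replicate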
RecBCD counter – AddAB counter-screen: growth loss of RecBCD+ E. coli infected with mutant T4 phage | E. coli V66 + mutant T4 phage, OD growth | 73% of 880 active | inhibition, % at 11.9 µM | shares compounds with AddAB inh;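 active = mean inhibition above the mean of solvent-only control wells plus 3 SD, cut at about 4% in these data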;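 also: optical density read after an 18 h incubation at 37 °C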
bact viab count – counter-screen for AddAB inhibitors: inhibitors of bacterial viability; 35% of 880 active; shares compounds with AddAB inh; absorbance (AddAB counterscreen); inhibition, % at 11.9 µM; in the data active = inhibition above about 25%
RecBCD conf – growth loss of phage-infected V66 E. coli, RecBCD confirmation screen | 45% of 890 active | E. coli V66 + T4 2- phage, growth OD | inhibition, % at 11.9 µM | shares compounds with phage Ecoli inh;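 active = mean inhibition over triplicates exceeding the hit threshold derived in the original primary screen, cut at about 11% in these data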
Ecoli viability – counter-screen for RecBCD inhibitors: inhibitors of bacterial viability. shares compounds with phage Ecoli inh. E. coli viability, absorbance (OD) growth. inhibition, % at 11.9 µM. 29% of 890 active; in the data active = inhibition above about 20%;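 also: E. coli strain V66 grown with compound alone and no phage infection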
AddAB phage OD – growth loss of phage-infected AddAB E. coli, RecBCD counter-screen; inhibition, % at 11.9 µM; shares compounds with phage Ecoli inh; E. coli expressing H. pylori AddAB + T4 phage, OD growth; gene 2 mutant T4, recBCD-deleted host; 45% of 890 active;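 active = mean inhibition above the solvent-only control wells' mean plus 3 SD, cut at about 22% in these data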;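 also: higher means less bacterial growth from phage killing when AddAB is blocked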
Large screens that a line does not name were inactive (follow-up assays come after a bar, where shown). Most compounds without a hit are left out; they make up all but 0.5% or so of the library.

COCCCNC(=S)NN=Cc1ccc(O)cc1	none (no result: AddAB inh, E coli growth-1, phage Ecoli inh, Tat transport)
O=C(NC(Cc1ccc(O)cc1)C(=O)O)c1cccnc1 (stereo not drawn)	none (no result: AddAB inh, E coli growth-1, phage Ecoli inh, Tat transport)
CCn1cc(C(=O)O)c(=O)c2cc(F)c(N3CCN(C(=S)NC(=O)c4ccccc4)CC3)cc21	AddAB inh 101, E coli growth-1 101, phage Ecoli inh 82, E coli growth-2 0.077 | AddAB conf 99 | RecBCD counter 100 | bact viab count 103 | RecBCD conf 100 | Ecoli viability 100 | AddAB phage OD 100
CCOc1cccc(/C=N/NC(=O)c2cc(-c3cccn3C)n[nH]2)c1O	AddAB inh 17.5, E coli growth-1 12.0, phage Ecoli inh 18.5 (no result: E coli growth-2) | AddAB conf 18.8 | RecBCD counter 20.6 | bact viab count inactive | RecBCD conf inactive | Ecoli viability inactive | AddAB phage OD inactive
N#C/C(N=Nc1ccccc1O)=N\Nc1ccccc1O	AddAB inh 23.4, E coli growth-1 21.9, phage Ecoli inh 30.5 (no result: E coli growth-2) | AddAB conf 89.2 | RecBCD counter 27.1 | bact viab count 93.5 | RecBCD conf 24.8 | Ecoli viability 24.8 | AddAB phage OD 93.7
O=C1OC(CN2CCOCC2)CN1N=Cc1ccc([N+](=O)[O-])o1 (stereo not drawn)	AddAB inh 98, E coli growth-1 99, phage Ecoli inh 86, E coli growth-2 0.064 | AddAB conf 100 | RecBCD counter 81 | bact viab count 100 | RecBCD conf 64 | Ecoli viability 83 | AddAB phage OD 100
CC(C)CC(NC(=O)c1nc[nH]c1C(=O)NCCCCCNC(=O)OC(C)(C)C)C(=O)OC(C)(C)C (stereo not drawn)	none (no result: AddAB inh, E coli growth-1, phage Ecoli inh, Tat transport)
CCCNC1CCc2nc(N)sc2C1 (stereo not drawn)	none (no result: AddAB inh, E coli growth-1, phage Ecoli inh, Tat transport)
c1ccc2c(c1)[nH]c1ccccc12	none
O=C(NC1CC1)C1=CC(c2ccc(Br)cc2)CC(OCc2ccc(CO)cc2)O1 (stereo not drawn)	none (no result: AddAB inh, E coli growth-1, phage Ecoli inh, Tat transport)
CCC(C)CCN1C(N(C)C)=NCC1Cc1ccccc1 (stereo not drawn)	none (no result: AddAB inh, E coli growth-1, phage Ecoli inh, Tat transport)
O=c1nc(N/N=C/c2ccccn2)cn[nH]1	AddAB inh 28.8, E coli growth-1 29.2, phage Ecoli inh 31.2 (no result: E coli growth-2) | AddAB conf 30.5 | RecBCD counter 31.3 | bact viab count inactive | RecBCD conf 23.7 | Ecoli viability 32.4 | AddAB phage OD 31.1
COc1c(O)cc2oc(-c3ccc(O)cc3)cc(=O)c2c1O	none
O=C1CN(/N=C/c2ccc([N+](=O)[O-])o2)C(=O)N1	AddAB inh 99, E coli growth-1 99, phage Ecoli inh 77 (no result: Tat transport, E coli growth-2) | AddAB conf 100 | RecBCD counter 40 | bact viab count 101 | RecBCD conf 49 | Ecoli viability 72 | AddAB phage OD 100
Oc1c(C(Nc2ccccn2)c2ccccn2)ccc2cccnc12 (stereo not drawn)	AddAB inh 17.1, E coli growth-1 14.3, phage Ecoli inh 15.7 | AddAB conf inactive | RecBCD counter 9.8 | bact viab count inactive | RecBCD conf inactive | Ecoli viability inactive | AddAB phage OD inactive
O=c1[nH]c(=O)n([C@H]2C[C@H](O)[C@@H](CO)O2)cc1F	AddAB inh 100, E coli growth-1 84, phage Ecoli inh 87 (no result: E coli growth-2) | AddAB conf 81 | RecBCD counter 69 | bact viab count 77 | RecBCD conf 79 | Ecoli viability 79 | AddAB phage OD 91
CCCC=C(CCC)C(NS(=O)(=O)c1cccc2cccnc12)c1ccc(C(=O)OC)cc1 (stereo not drawn)	none (no result: AddAB inh, E coli growth-1, phage Ecoli inh, Tat transport)
CCOC(=O)CC1c2ccccc2S(=O)(=O)N1c1cccc(OC)c1 (stereo not drawn)	none (no result: AddAB inh, E coli growth-1, phage Ecoli inh, Tat transport)
Oc1c(Cl)cc(CN2CCOCC2)c2cccnc12	E coli growth-2 0.52
C=CCSc1nsc(NC(=O)Nc2ccc(F)cc2)n1	AddAB inh 20, E coli growth-1 16, phage Ecoli inh 15 (no result: E coli growth-2) | AddAB conf 18 | RecBCD counter 22 | bact viab count inactive | RecBCD conf inactive | Ecoli viability inactive | AddAB phage OD 22
C[C@@]12C(=O)N(c3ccccc3)C(=O)N1C1c3ccccc3OCC1C2c1ccccc1 (stereo partly drawn)	none (no result: AddAB inh, E coli growth-1, phage Ecoli inh, Tat transport)
COc1cc(/C=C/C(=O)O)ccc1O	none
O=C(C=Cc1ccc(S(=O)(=O)N2CCOCC2)cc1)NC(=S)NCCCn1ccnc1	none (no result: AddAB inh, E coli growth-1, phage Ecoli inh, Tat transport)
CC(C)C(=O)NC(c1ccc(Cl)cc1Cl)c1ccc2cccnc2c1O (stereo not drawn)	AddAB inh 20.2, E coli growth-1 29.4, phage Ecoli inh 19.1 | AddAB conf 19.6 | RecBCD counter 20.0 | bact viab count inactive | RecBCD conf 11.4 | Ecoli viability inactive | AddAB phage OD 22.0
O=C1NCCN1c1ncc([N+](=O)[O-])s1	AddAB inh 100, E coli growth-1 101, phage Ecoli inh 98, E coli growth-2 0.066 | AddAB conf 96 | RecBCD counter 95 | bact viab count 96 | RecBCD conf 96 | Ecoli viability 97 | AddAB phage OD 101
CCCCCCCCN1C(CC(=O)OCC)c2cc(C(F)(F)F)ccc2S1(=O)=O (stereo not drawn)	none (no result: AddAB inh, E coli growth-1, phage Ecoli inh, Tat transport)
CC(=O)N(C)Cc1ccc(C(=O)CCl)cc1	none
Cc1ccc(C2C3C(=O)N(c4ccccc4)C(=O)C3[C@]3(C)C(=O)N(Cc4ccc(-c5ccccc5)cc4)CC(=O)N23)o1 (stereo partly drawn)	none (no result: AddAB inh, E coli growth-1, phage Ecoli inh, Tat transport)
O=C1c2ccccc2NC(c2ccc(-c3cccc([N+](=O)[O-])c3)o2)N1O (stereo not drawn)	AddAB inh 27, E coli growth-1 25, phage Ecoli inh 22 | AddAB conf 21 | RecBCD counter 20 | bact viab count inactive | RecBCD conf inactive | Ecoli viability inactive | AddAB phage OD inactive
